The results in this text go back to PubChem BioAssay AID527 (NMMLSC, 2006).

In general, inhibition refers to the relative decrease from the control value, in per cent.

Screen size: about 24,000 compounds; about 65 (0.3%) were called active.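 Rule for the calls: active = share of bacteria positive for the green fluorescent reporter and its mean brightness both inhibited by 50% or more; inactive = the rest, inconclusive results apart.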 The full list was thinned out, with actives kept by preference.

This test is described as follows: blockers of AIP-driven agr signalling in S. aureus – RNAIII-GFP reporter, flow cytometry, primary screen (AID 527).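 Note: 0% = AIP-stimulated control and 100% = unstimulated bacteria without AIP.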 The settings on record: S. aureus RN6390 RNAIII-GFP reporter, AIP-induced, flow cytometry 3 h, at 2 µM, stronger effect = higher value. A general note: In flow cytometry, cells or beads pass a laser one at a time.
The mark [1] stands for this setting: measured here: inhibition of GFP MFI.

Regarding `CCOc1ccc(C2C(C(=O)NC)=C(C)Nc3nc4ccccc4n32)cc1OC` (centres undefined), the inhibition is 2.9% (inactive). For the same molecule, under setting [1], the inhibition is 6.8%.
Taken in the same sequence, the figures for `Cc1ccc(C)c(N2CCN(C(=O)CCc3nc4ccccc4[nH]3)CC2)c1` were 5.3% (inactive) and 36.1%.
The like results for `O=C(CSc1nc2ccccc2o1)N1CCN(c2ccc(Cl)cc2)CC1` were, in that order, 0.5% (inactive) and 5.2%.
The like results for `CN(C)/C=C1\C=C(c2ccccc2)OC1=O` were, in that order, 0.4% (inactive) and 1.9%.
For `COC(=O)c1ccc(NC(=O)C(C)N2C(=O)c3ccccc3C2=O)cc1` (centres undefined), the inhibition is -1.2% (inactive). In addition, the inhibition under setting [1] is -12.9%.
Consider `O=C(CSc1nnc(-c2c[nH]c3ccccc23)n1-c1ccc(F)cc1)NCc1ccco1`, for which the inhibition is -0.1% (inactive). The inhibition under setting [1] was 3.9%.
Consider `CCOC(=O)CSc1nnc(CNC(=O)c2cccs2)n1-c1cc(OC)ccc1OC`, for which the inhibition was 1.2% (inactive). For the same molecule, the inhibition under setting [1] came to 29.5%.
Turning to `CC(=O)NCC(=O)N(C)C(C(=O)Nc1ccc2c(c1)OCCO2)c1ccccc1` (centres undefined), the inhibition was 0.7% (inactive). The inhibition under setting [1] is 7.7%.
The like results for `COc1ccc(C2CC(c3ccc(C)cc3)Nc3ncnn32)cc1` (centres undefined) were, in that order, -0.4% (inactive) and 12.6%.
In the case of `CCOC(=O)c1cc(NC(=O)SCC(=O)O)c(C)nc1C`, the inhibition is -1.6% (inactive). Further, under setting [1], the inhibition is -14.7%.
`COc1cc2[nH]c(=S)n(Cc3ccc(C)o3)c(=O)c2cc1OC`: the inhibition is 2% (inactive). Also, the inhibition under setting [1] is 9.8%.
The like results for `Nc1scc(-c2ccncc2)c1Cl` were, in that order, 0.4% (inactive) and 15.1%.
Taken in the same sequence, the figures for `COc1ccc(S(=O)(=O)NC(CC(=O)NCc2ccccc2OC)c2ccco2)cc1` (centres undefined) were -0.4% (inactive) and -11.3%.
Taken in the same sequence, the figures for `CCOC(=O)N1CCC(NC(=O)c2ccc3nc(N4CCOCC4)sc3c2)CC1` were -5.4% (inactive) and -36.9%.
In the case of `CCOc1ccc(OCC)c(NC(=O)C2CCN(S(=O)(=O)c3c(C)noc3C)CC2)c1`, the inhibition is -1.2% (inactive). Besides, under setting [1], the inhibition was found to be -15.6%.
Regarding `CCc1ccc(N2CC(C(=O)NC3=NCCS3)CC2=O)cc1` (centres undefined), the inhibition was -0.9% (inactive). Also, under setting [1], the inhibition is -2.9%.
Taken in the same sequence, the figures for `CCOCCCN1C(=O)CN(C2CCCCC2)C(=O)C1c1ccc(OCC)c(OC)c1` (centres undefined) were 0.8% (inactive) and 4.3%.
The like results for `COC(=O)Nc1ccc(S(=O)(=O)N(C)CC(F)(F)C(F)F)cc1` were, in that order, -3.8% (inactive) and -5.8%.
The like results for `COc1ccc(NC(=O)c2c(SC)nsc2SC)cc1` were, in that order, 67.4% (active) and 74.3%.
In the case of `CC1CCCCN1S(=O)(=O)c1ccc(C(=O)Nc2nnc(-c3cccs3)o2)cc1` (centres undefined), the inhibition is 65.9% (active). Further, the inhibition under setting [1] turned out to be 62.3%.
`O=C(CN1CCN(C(=O)c2ccco2)CC1)Nc1ccc2c(c1)OCO2`: the inhibition was 0.1% (inactive). In addition, the inhibition under setting [1] came to 18.6%.
The like results for `CCn1cc(C(=O)NCC2CCCO2)c(=O)c2cc(S(=O)(=O)N3CCCCC3)ccc21` (centres undefined) were, in that order, -8.4% (inactive) and -14.4%.
Regarding `CNC(=O)NCCN1CCCC1=O`, the inhibition is 7.2% (inactive). In addition, the inhibition under setting [1] is 22.5%.
Take `CCOC(=O)C1CCN(C(=O)C2CCN(S(=O)(=O)c3c(C)noc3C)CC2)CC1`: the inhibition was -1.5% (inactive). For the same molecule, the inhibition under setting [1] was found to be -40%.
On to `Cc1ccc(NC(=O)CSc2nnc(-c3cnccn3)n2Cc2ccco2)cc1C`, for which the inhibition is -0.7% (inactive). In addition, the inhibition under setting [1] is -6.3%.
Taken in the same sequence, the figures for `Cc1cc(Cl)c(S(=O)(=O)Nc2ccc3c(c2)OCCO3)cc1OCC(N)=O` were -0.7% (inactive) and -17.3%.
Taken in the same sequence, the figures for `O=C(CCOc1ccccc1)NCc1ccccc1` were 1.7% (inactive) and 8.4%.
As for `CCN(Cc1nc2ccccc2c(=O)[nH]1)Cc1cc(=O)oc2cc(C)c(C)cc12`, the inhibition was 4.2% (inactive). Further, the inhibition under setting [1] was 13.1%.
`CCC1=C(C(=O)OC)C(c2cc(OC)ccc2OC)C(C#N)=C(N)O1` (centres undefined): the inhibition was -0.3% (inactive). For the same molecule, the inhibition under setting [1] was 1.1%.
The like results for `CCOc1ccc(CNC(=O)C2CCC(=O)N2C2CCCC2)cc1OC` (centres undefined) were, in that order, 3.8% (inactive) and 11.6%.
For `CCc1nnc(NC(=O)c2ccc(S(=O)(=O)NC3CCCCC3)cc2)s1`, the inhibition was 0.3% (inactive). Further, the inhibition under setting [1] stood at 4.5%.
With `O=C(c1ccco1)N1CCN(C(=O)c2ccc(COc3ccc(F)cc3)o2)CC1`, the inhibition is 2.8% (inactive). Moreover, under setting [1], the inhibition is 8%.
Consider `N#CCCn1cnc2ccccc21`, for which the inhibition was 2.1% (inactive). Under setting [1], the inhibition was 38.9%.
On to `COc1ccc(OC)c(C2N(c3ccccn3)C(=O)C3CCCN32)c1` (centres undefined), for which the inhibition was -2.2% (inactive). In addition, the inhibition under setting [1] was -7.1%.
The like results for `CC(C)CCNC(=O)CCNS(=O)(=O)c1ccc(Cl)cc1` were, in that order, 2.3% (inactive) and 8%.
With `COC(=O)CN(c1nc(C)c(Cl)c(OC)n1)S(=O)(=O)c1ccc(C)cc1`, the inhibition was -3.6% (inactive). Besides, the inhibition under setting [1] stood at -2.5%.
Taken in the same sequence, the figures for `COc1ccc(-c2noc(COc3ccc(Cl)c(C)c3)n2)cc1` were 0.3% (inactive) and -1.9%.
In the case of `CCCCC(CC)C(=O)Nc1ccc(Cl)cn1` (centres undefined), the inhibition is 0.6% (inactive). The inhibition under setting [1] was 18.7%.
The like results for `Cc1nc2nc[nH]n2c(=O)c1NC(=O)c1cccc(OCC(C)C)c1` were, in that order, -5.4% (inactive) and -8.1%.
The like results for `COC(=O)c1cc(C(=O)OC)cc(N2C(=O)CC(N3CCN(c4ccccc4)CC3)C2=O)c1` (centres undefined) were, in that order, 5.6% (inactive) and 38.5%.
Take `O=C(O)C1C2C=CC(C2)C1C(=O)N1CCN(CCO)CC1` (centres undefined): the inhibition is -0.3% (inactive). In addition, under setting [1], the inhibition was -23.2%.
Consider `COc1cc(C(O)c2nc3ccccc3n2C)cc(OC)c1OC` (centres undefined), for which the inhibition was -4% (inactive). In addition, the inhibition under setting [1] was -99.6%.
